# ChEMBL document CHEMBL1157539, “Thousands of chemical starting points for antimalarial lead identification” (Nature, 2010)
# Experiments:
# Type in all cases: functional
# Plasmodium falciparum [1] = test: GSK_TCMDC: Inhibition of Plasmodium falciparum 3D7 in whole red blood cells, using parasite LDH activity as an index of growth. Test compounds present at 2uM
# Plasmodium falciparum [2] = test: GSK_TCMDC: Inhibition of Plasmodium falciparum Dd2 in whole red blood cells, using parasite LDH activity as an index of growth. Test compounds present at 2uM
# HepG2 = test: GSK_TCMDC: Percent inhibition of human HepG2 cell line. Test compounds present at 10uM.
Compound,Inhibition (Plasmodium falciparum [1]) [%],Inhibition (Plasmodium falciparum [2]) [%],Inhibition (HepG2) [%]
COc1ccc2nccc([C@@H](O)CN3CCC(NC(=O)c4cc5ccccc5[nH]4)CC3)c2c1.CS(=O)(=O)O,96,55,19
CCOc1ccc(Cc2c(C)nc3nc(N)nc(N)c3c2C)cc1.Cl,91,7,63
CCCNCc1ccc(-c2ccc(CN(Cc3cnc(C)cn3)C(=O)c3nn(-c4ccccc4)nc3C)cc2)nc1.O=C(O)C(F)(F)F,99,49,22
CN1CCN(c2cc(NC(=O)Nc3cccc(Cl)c3Cl)ccc2Cl)CC1.Cl,100,21,2
Cn1nc(-c2ccc(NC(=O)Nc3cc(C(F)(F)F)ccc3F)cc2)c2cnc(NCCCCN3CCCC3)nc21.O=C(O)C(F)(F)F,98,74,88
Cc1cccc2nc(-c3ccc(-c4cccc(CNCCc5ccncc5)c4)cc3)[nH]c12.O=C(O)C(F)(F)F,100,95,28
COc1ccc(C2SCC(=O)N2CCc2ccc(OC)c(OC)c2)cc1 (stereo not given),96,2,19
COc1cccc(Nc2c(C(N)=O)cnc3ccc(-c4ccccc4)cc23)c1,98,99,2
CCn1cnc2c(N3CCCC3=O)cc(C(=O)N[C@@H](Cc3ccccc3)[C@H](O)CNC3CCCCC3)cc21,98,94,0
CC(C)c1cc2c(cc1O)C(Cc1ccccc1Cl)N(C)CC2.Cl (stereo not given),97,33,0
CCCN(CCC)CCCNc1ccc(C(=O)Nc2ccc(C)c(F)c2)cc1[N+](=O)[O-],100,94,33
CC(=O)c1c(C)[nH]c(C(=O)Nc2ccc(-c3nc4ccc(C)cc4s3)cc2)c1C,92,40,11
O=C(O)C(F)(F)F.c1ccc(CCNCc2ccc(-c3ccc(CNCc4ccc5c(c4)OCO5)cc3)nc2)cc1,94,67,24
O=C(Nc1cccc(CN2CCCN(Cc3ccccc3)CC2)c1)c1cc2ccccc2s1.O=C(O)C(F)(F)F,87,28,41
Cc1cccc(CN2CCCC3(CCN(Cc4ccccc4O)C3)C2)c1 (stereo not given),99,76,14
COc1cc(NCCCNC(=O)c2cc3c(Cl)cc(Cl)cc3[nH]2)nc2ccccc12,100,100,96
CC(C)C1=CC(=NOS(=O)(=O)c2ccccc2)C=C(C(C)C)C1=O,92,74,23
CCCc1cc(Cc2cnc(N)nc2N)cc(CC)c1OC.Cl,97,1,4
OC(CNCc1cccc(Oc2ccc(Cl)cc2)c1)c1cc(C(F)(F)F)cc(C(F)(F)F)c1 (stereo not given),99,100,0
COc1cc2c(Nc3cccc(NC(=O)c4ccccc4)c3)ncnc2cc1OCCCN1CCOCC1,100,100,0

Compound,Inhibition (Plasmodium falciparum [1]) [%],Inhibition (Plasmodium falciparum [2]) [%],Inhibition (HepG2) [%]
CCN(CC)S(=O)(=O)c1ccc(C=CC(=O)Nc2cc(Cl)ccc2N2CCOCC2)cc1,90,65,3
O=C(Nc1ccc(Cn2nc(Cl)c(N3CCCNCC3)cc2=O)cc1)c1ccc(-c2ccccc2)cc1.O=C(O)C(F)(F)F,87,35,93
Cc1ccc(NC(=O)NC2CCN(CCCCCNC(=O)C3CC3c3ccc(Cl)c(Cl)c3)CC2)cc1 (stereo not given),100,19,35
COc1cccc(NC(=O)c2nc(N3CCN(c4ccncc4)CC3)ccc2Cl)c1.O=C(O)C(F)(F)F,97,65,14
COC(=O)c1ccc(N2CCN(CCCCNC(=O)c3ccc(NC(=O)c4ccc(Cl)cc4)cc3)CC2)c(OC)c1,82,1,11
CC(=O)Nc1ccc(C2NC(=O)NC(c3ccccc3)=C2c2nc3ccccc3s2)cc1 (stereo not given),93,96,0
COc1ccccc1-n1c(SCC(=O)Nc2ccccc2F)nc2cccnc21,96,88,0
C[C@@H](Oc1cc(-n2cnc3ccc(NC(=O)CCN4CCCCC4)cc32)sc1C(N)=O)c1ccccc1Cl,100,60,36
CCCC(C)Nc1nc(C)cc(N[C@@H](CC(C)C)C(=O)NC2CCCC2)n1.O=C(O)C(F)(F)F (stereo not given in full),85,22,6
COc1ccc(-c2ccc(NC(=O)c3cccc(C#N)c3)cc2)cc1CN1CCNCC1.O=C(O)C(F)(F)F,100,47,30
Cc1cc(CN2CCC(N3CC(c4ccccc4)(c4ccccc4)OC3=O)C2)ccc1O (stereo not given),96,68,0
FC(F)(F)c1cccc(-c2cc(NCCCn3ccnc3)nc(-c3ccncc3)n2)c1,100,100,50
Cc1cc(N[C@@H](Cc2ccccc2)C(=O)NCc2cccc(F)c2)nc(NCc2ccccc2C)n1.O=C(O)C(F)(F)F,100,75,6
CCC(=O)N(c1ccccc1)C1CCN(CCCC(NC(=O)c2cc(C(F)(F)F)cc(C(F)(F)F)c2)c2ccc(Cl)c(Cl)c2)CC1 (stereo not given),96,57,24
CCOc1ccc2nc(N(CCCn3ccnc3)C(=O)C=Cc3cccs3)sc2c1.Cl,97,97,0
CC1=C(C(=O)Nc2ccccc2)C(c2ccc([N+](=O)[O-])cc2)n2ncc(C(=O)Nc3ccccc3)c2N1 (stereo not given),86,68,9
CN(C)c1ccc(CN2CCC(NC(=O)c3ccc(-c4ccc(N(C)C)cc4)s3)CC2)cc1.O=C(O)C(F)(F)F,93,21,24
COc1ccccc1C(=O)C1CCCN(C(=O)c2ccccc2C(F)(F)F)C1 (stereo not given),91,84,0
O=C(Cc1ccccc1)NC(c1ccccc1)c1ccc2cccnc2c1O (stereo not given),89,61,49
O=C(O)C(F)(F)F.O=S(=O)(NCCN1CCCC1)c1cccc(-c2ccc(CNCc3ccsc3)cc2)c1,100,31,33

Compound,Inhibition (Plasmodium falciparum [1]) [%],Inhibition (Plasmodium falciparum [2]) [%],Inhibition (HepG2) [%]
CCOC(=O)c1ccc(NC(=O)NCCCC2CCCN(CCCCCNC(=O)/C=C/c3ccc(Cl)c(Cl)c3)C2)cc1 (stereo not given),96,30,14
CC(=NO)C1=C(O)C(c2ccccc2)N(c2ccccc2)C1=O (stereo not given),99,23,12
CN(c1ccc2c(c1)nc(NC(=O)C1(c3cc(F)ccc3F)CC1)n2C)c1ccnc(Nc2cccc(CS(C)(=O)=O)c2)n1.O=C(O)C(F)(F)F,89,46,42
COc1ccc(CNCCCCCNCc2ccc(Cl)c(Cl)c2)cc1Cl,98,43,42
CC(C)Sc1ccc(Cl)cc1CON1C(=N)N=C(N)NC1(C)C.Cl,93,90,66
O=S(=O)(Nc1ccc(CCN2CCCCC2CCN2CCCC2)cc1)c1ccc(-c2ccccc2)cc1 (stereo not given),98,18,18
Cc1cc2nc(-c3ccc(/C=C/C(=O)NC4CCCCC4)cc3)[nH]c2cc1C,93,10,9
COCCN1CCN(Cc2ccc(-c3ccc(-c4nc5cccc(C)c5[nH]4)s3)cc2)CC1.O=C(O)C(F)(F)F,95,52,32
O=C(O)c1ccc(NC(=O)C2CC(=O)N(Cc3ccc(Cl)cc3)C(=Nc3ccc(Cl)cc3)S2)cc1 (stereo not given),99,95,0
O=C(O)C(F)(F)F.c1ccc(CN2CCC(NCc3ccccc3-c3ccc(CNC4CCCC4)cc3)CC2)cc1,100,33,38
Cc1cccc2nc(-c3ccc(-c4cccc(NC(=O)NCc5cccc(F)c5)c4)cc3)[nH]c12,94,5,27
CN1CCCN(Cc2cccc(-c3ccc(NC(=O)c4ccc(Cl)cc4)cc3)c2)CC1.O=C(O)C(F)(F)F,97,35,31
CC(C)CNCc1cccc(-c2cccc(CN(CCN(C)C)C(=O)Nc3ccccc3)c2)c1.O=C(O)C(F)(F)F,99,62,34
NCCCNc1nccc(N2CCc3ncnc(Nc4ccc(OCc5cccc(F)c5)c(Cl)c4)c3C2)n1,98,93,18
Nc1ccc2[nH]cc(C3CCN(CC4CCC(NC(=O)/C=C/c5ccc(Cl)c(Cl)c5)CC4)CC3)c2n1 (stereo not given),100,93,18
CCc1cn(CCCOC)c2ccc(C(=O)N[C@@H](Cc3ccccc3)[C@H](O)CNCc3cccc(C(F)(F)F)c3)cc12,93,78,8
c1cncc(-c2cccc(CNc3nccc(Nc4ccc(OCCN5CCOCC5)cc4)n3)c2)c1,93,27,1
O=C(O)C(F)(F)F.O=[N+]([O-])c1cccc(CNCC2CCN(Cc3ccc(Cl)c(Cl)c3)CC2)c1,100,41,9
Cc1cccc2nc(-c3ccc(-c4cccc(NC(=O)c5ccncc5)c4)cc3)[nH]c12,98,8,46
CCOC(=O)c1c(NC(=O)c2ccccc2)sc2c(O)c(CN(CC)CC)ccc12.Cl,100,100,9
